Compound activity (PubChem)
ELG1 DNA repair: inhibitors of ELG1-dependent DNA repair in HEK293T cells | hit rate 2.3% among 330,000 | HEK293T ELG1-luciferase reporter, luminescence, 16 h; DNA damage induced by 5-fluorouridine | Potency, µM (top dose mostly 46.1 µM), without a hit: at the highest dose activity change, negative = inhibition, actives largely listed as inhibitors; further: on the % scale 0 is the no-effect control and ±100 the full control effect; nearly all actives have a fitted effect of over 55% in size
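Overnight (16 hr) co-exposure of 2,000 cells/well to 5-fluorouridine and compound at 37 °C preceded detection. Luciferase was quantified via ONE-Glo luminescence; loss of signal denotes inhibition.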
FLuc modulator: inhibits or activates purified firefly luciferase, miR-21 counter-screen. P08659. hit rate 6.9% among 360,000. AID 588342. purified FLuc, Km substrates, luminescence inhibition. Potency, µM (series often up to 57.5 µM), for inactives: top-dose activity change, negative = inhibition, usual class: inhibitors;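 further: plate controls were vehicle for no effect and reference inhibitor for full effect; nearly all actives have a fitted effect of over 55% in size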
Target sequence (P08659 whole entry, looked up): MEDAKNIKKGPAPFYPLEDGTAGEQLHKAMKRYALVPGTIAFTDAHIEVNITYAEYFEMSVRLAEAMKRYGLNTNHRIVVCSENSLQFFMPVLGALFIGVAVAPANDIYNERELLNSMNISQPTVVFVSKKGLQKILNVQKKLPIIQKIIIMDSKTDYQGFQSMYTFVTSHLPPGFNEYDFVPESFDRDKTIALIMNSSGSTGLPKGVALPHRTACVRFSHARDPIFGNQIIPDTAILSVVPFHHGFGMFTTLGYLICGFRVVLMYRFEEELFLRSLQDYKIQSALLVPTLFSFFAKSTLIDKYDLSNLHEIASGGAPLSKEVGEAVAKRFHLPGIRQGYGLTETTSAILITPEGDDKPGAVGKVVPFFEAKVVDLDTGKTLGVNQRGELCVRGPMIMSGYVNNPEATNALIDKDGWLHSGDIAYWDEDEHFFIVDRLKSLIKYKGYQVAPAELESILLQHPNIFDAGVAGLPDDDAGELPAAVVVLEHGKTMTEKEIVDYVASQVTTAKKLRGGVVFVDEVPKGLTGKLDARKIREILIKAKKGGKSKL
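Purified P. pyralis luciferase (10nM final) with 10uM D-luciferin and 10uM ATP (Km levels) in 50mM Tris acetate pH 7.5, 10mM Mg acetate, 0.01% Tween-20, 0.05% BSA; qHTS 6-point titration, ~60 µM downward; luminescence read.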
SMN2 splice up: increases expression of the SMN2 splice variant; HEK293 SMN2-luciferase splicing reporter, luminescence, 30-36 h; Potency, µM (top dose mostly 46.1 µM), for the others: at the highest dose activity change, positive = activation, hits mostly activators; hit rate 2.8% among 210,000; AID 1458; further: % of control where 0% means no effect; nearly all actives have a fitted effect of over 55% in size
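HEK293 cells carry an SMN2 minigene-luciferase reporter in which exon 7 inclusion puts luciferase in frame. Cells were seeded at 2000 cells/well, attached for 10-12 hours, then exposed to compounds for 30-36 hours at 37C before ONE-Glo luminescence.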
Rab9 promoter act: Rab9 promoter activation | Huh7 Rab9 promoter-luciferase reporter, luminescence, 24 h | Potency, µM (doses to about 9.22 µM), inactives show top-dose activation, negative = inhibition, hits mostly activators | hit rate 2.8% among 320,000; further: % of control where 0% means no effect; nearly all actives have a fitted effect of over 60% in size
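Luciferase signal after 10 min detection reagent at ambient indicates Rab9 promoter upregulation; stably transfected Huh7 cells were treated 24 h with compound in DMSO at 37 °C, 5% CO2.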
NPC1 promoter act: NPC1 promoter activation; Huh7 NPC1 promoter luciferase reporter, 24 h; Potency, µM (titrated, usually from 9.22 µM), inactives show at the highest dose activation, usual class: activators; hit rate 2.4% among 320,000; further: % of control where 0% means no effect; nearly all actives have a fitted effect of over 60% in size
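Luminescence read-out of NPC1 promoter-driven luciferase in stably transfected Huh7 cells; compounds delivered in DMSO and left 24 h at 37C, 5% CO2, qHTS titration format.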
ELG1 genotoxic: genotoxicity induction in ELG1-luciferase HEK293T cells. HEK293T ELG1-luciferase reporter, luminescence, 16 h. Potency, µM (top dose mostly 46 µM), inactives show at the highest dose activity change, positive = activation, usual class: activators. hit rate 1.3% among 330,000. AID 504466; further: % of control where 0% means no effect; nearly all actives have a fitted effect of over 60% in size
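Genotoxic stress is detected as increased luminescence from luciferase-tagged ELG1 in HEK293T cells, measured with ONE-Glo after a 16 hr treatment at 37 °C.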
An asterisk follows results filed as active; ? = inconclusive; . = no result shown; [ ] = remark or other dose. Only some compounds are listed: those with a hit (about 9.2% of all), similar ones and a draw of the others. The call rests on the fitted dose curve; in most records, active means well fitted curve in the direction sought with a large enough effect; inconclusive means small, poorly fitted or top-dose-only effect, or another doubt; inactive means no such curve, though single readings can be large; an effect the other way counts as inactive or inconclusive. Potency means the concentration at half of the fitted maximal effect.

SMILES	ELG1 DNA repair	FLuc modulator	SMN2 splice up	Rab9 promoter act	NPC1 promoter act	ELG1 genotoxic
Cc1ccc(NC(=O)NCC2CC2(Cl)Cl)cc1 (centres undefined)	?	11µM*	.	3.5µM*	2.2µM*	?
Cc1ccc(-c2nc(-c3ccncc3)no2)cc1	?	1.7µM*	.	1µM*	0.89µM*	3.7µM*
CC(=O)NCc1ccc(-c2csc(-c3cccs3)n2)cc1	?	5.4µM*	.	2.2µM*	2µM*	?
CCCN(CCC)S(=O)(=O)c1ccc(NS(=O)(=O)c2ccc(F)cc2)cc1	-5%	0%	.	6%	2%	-7%
COCCn1c(=O)[nH]c2cc(C(=O)NCc3ccccc3Cl)ccc2c1=O	.	-1%	4µM*	.	.	.
COc1cc(OC)c(NC(=O)CCn2cccn2)cc1Cl	.	-3%	.	.	.	.
CC(C)N=c1scc(-c2ccco2)n1/N=C/c1ccc(O)c(O)c1	?	9.5µM*	?	-19%	3%	?
Cc1ccc(OCc2nnc(SCC(=O)c3cccc([N+](=O)[O-])c3)n2C)cc1	0%	1%	-3%	0%	-1%	1%
COc1ccc(OC(=O)c2cc3ccccc3o2)cc1	0%	0.54µM*	29%	-2%	0%	1%
CN(C)c1ccc(C2Nc3cccc4cccc(c34)N2)cc1	?	17µM*	.	?	?	?
Cc1nc(Cl)cc(N/N=C/c2ccc(O)cc2O)n1	?	13µM*	.	4%	-1%	13%
CSCC[C@H](NC(=O)Cc1c(C)c2cc3c4c(oc3cc2oc1=O)CCCC4)C(=O)O	?	11µM*	.	1%	0%	2%
COc1cccc(-c2cc(C(=O)Nc3cccnc3)no2)c1	?	1.3µM*	-8%	-1%	-2%	?
Cc1ccc(-n2cc(C(=O)c3ccccc3O)cn2)cc1	?	0.3µM*	-42%	?	0.56µM*	?
COc1cc(NC(=O)Cn2c(SCc3ccc(F)cc3)nc3cccnc32)cc(OC)c1	.	2%	.	.	.	.
C/C(=N/NC(=O)CNC(=O)C1COc2ccccc2O1)c1ccc([N+](=O)[O-])cc1 (centres undefined)	1%	-2%	.	0%	1%	-11%
Cc1nnc(NC(=O)CCNC(=O)c2ccccc2Cl)s1	-7%	-2%	18%	-5%	-7%	12%
Cc1ccsc1/C=N/NC(=O)c1sccc1C	?	5.4µM*	11µM*	3.2µM*	2.5µM*	?
CN(CCC(=O)O)S(=O)(=O)c1ccccc1	.	.	-18%[9.22 µM]	.	.	.
Cc1ccccc1OCCNC(=O)/C=C/c1ccccc1	?	-19%	7%	-5%	-6%	-3%
COCCCn1c(=O)/c(=C\c2ccccc2OC(C)C)s/c1=C(/C#N)C(=O)Nc1ccc(C(=O)O)cc1	?	1%	.	-2%	-5%	-10%
COc1ccc(CNc2nc(-c3ccco3)nn2C(=O)CC(C)C)cc1	.	.	13µM*	.	.	.
CCOC(=O)Cn1nc(/C=C/c2ccc(C)cc2)ccc1=O	17%	?	0%	1%	4%	-1%
Nc1nc(N)c2nn(-c3ccc(C(=O)O)cc3)nc2n1	.	.	3%[9.22 µM]	.	.	.
COc1ccc(Cn2c(CNS(=O)(=O)c3ccc4c(c3)CCCC4)nc3cccnc32)cc1	.	-16%	.	.	.	.
SMILES	ELG1 DNA repair	FLuc modulator	SMN2 splice up	Rab9 promoter act	NPC1 promoter act	ELG1 genotoxic
CC(On1c(-c2ccccc2)nc2ccc(Cl)cc21)C(=O)O (centres undefined)	?	?	8%	9%	-3%	6%
COc1ccc(OC)c(NC(=O)c2cc(OC(C)=O)cc(C(=O)Nc3cc(OC)ccc3OC)c2)c1	?	3%	.	-12%	-10%	-16%
CCc1ccc(CNC(=O)c2ccc(NC(=O)N3CCSc4ncccc43)cc2)cc1	.	-16%	.	.	.	.
N#Cc1c(N2CCCC2)nc(N)c2c(N)nc(N3CCCC3)cc12	?	?	11µM*	?	23%	13%
COc1cccc(/C=C2\CCC(C3CCCC3)C2=O)c1OC (centres undefined)	?	1.1µM*	.	4µM*	2.8µM*	?
Cc1ccc(-c2cn3cccnc3n2)cc1NC(=O)c1c(-c2ccccc2Cl)noc1C	?	?	11%	9%	-22%	-2%
Cc1ccc(Sc2cnccc2C#N)cc1	11%	0%	.	9%	2%	1%
O=C(Nc1ccc2c(c1)OCCO2)c1cc(-c2ccccn2)nc2ccc(Br)cc12	1%	-4%	-7%	-8%	-5%	14%
COc1ccc(/C=N/Nc2nc3ccccc3o2)cc1O	?	0.95µM*	?	?	?	0.92µM*
O=C(O)c1ccccc1Nc1ccc(OC(F)F)cc1	?	21µM*	16%	17%	12%	8%
COc1ccccc1NC(C)C(=O)Nc1ccc(C(C)=O)cc1 (centres undefined)	28%	2%	26%	-1%	-1%	7%
COc1ccccc1C(=O)Nc1ccc2c(c1)nc(CCNC(C)=O)n2C	?	15µM*	?	?	?	?
COc1ccc(C2c3c(n(C)c4ccccc34)C(=O)N2CC(=O)Nc2ccc(C)c(Cl)c2)cc1 (centres undefined)	.	-11%	.	.	.	.
O=C(NCc1cccn1Cc1ccccc1)Nc1ccc(Br)cc1F	.	-1%	.	.	.	.
c1ccc2sc(N3CN(CCN4CCOCC4)CN(c4nc5ccccc5s4)C3)nc2c1	17%	-1%	-7%	18%	14%	3%
Oc1cc(NCc2cccnc2)ccc1-c1nc2ccccc2o1	?	7.6µM*	11µM*	?	1.4µM*	?
Cc1cc(C(=O)COC(=O)COc2ccccc2C#N)c(C)n1CC1CCCO1 (centres undefined)	?	3µM*	.	1%	-3%	1%
CCCN1C(=O)/C(=C2\SC(N3CCCCC3)=NC2=O)c2ccccc21	?	2.1µM*	19%	2.8µM*	1.3µM*	10%
NS(=O)(=O)c1ccc2nc(NC(=O)c3ccncc3)sc2c1	?	6.7µM*	.	23%	18%	12%
CN(C)S(=O)(=O)c1ccc(NC(=O)C2CC3C=CC2C3)cc1 (centres undefined)	1%	-2%	-4%	1%	-3%	2%
COCCn1c(=O)c(-c2ccc(Cl)cc2)nc2cncnc21	.	.	-3%	.	.	.
COc1cc(C(=O)Nc2ccc(C(C)=O)cc2)c(Br)c(OC)c1OC	?	17µM*	?	?	24%	8%
COc1ccc(-c2cc(N3C(=O)Nc4ccccc4N3O)n[nH]2)cc1	7%	11µM*	?	9%	-1%	-3%
